Values without a mark were called inactive. Records with an inconclusive call do not appear. Active and inactive are the calls of the source. Unless noted, calls come from the whole dose curve; as a rule, active = well fitted curve in the direction sought with a large enough effect in the repeat runs; inconclusive = weak or mixed curves; inactive = no such curve, though single readings can be large; an effect the other way counts as inactive or inconclusive.

Assay [1] in a line: qHTS RealTime-Glo MT Cell Viability Assay in HEK293 cells - 0 hour (AID 1224880). Note: top concentration of the series differs between compounds; nearly all actives have a fitted effect of over 45% in size. A digest of the protocol:
(§1)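 Measured as luminescence from the same continuously cultured HEK293 wells at successive time points (0, 8, 16, 24, 32, 40 h) after compound addition. Reagent present from seeding; dosing at 5 h; incubation 37 C.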
Background: Quantitative high-throughput screening tests each substance at several concentrations.

A short description of assay [2]: A CellTox Green Cytotoxicity Assay to monitor cytotoxicity in HepG2 cells - 32 hour (AID 1224883). Note: nearly all actives have a fitted effect of over 50% in size. A digest of the protocol:
(§2)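 Fluorescent DNA-binding dye, 600 HepG2 cells/well, 5 h preincubation then compound in DMSO; same plates read at 0–40 h, 37 C.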

Assay [3] is described as follows: A CellTox Green Cytotoxicity Assay to monitor cytotoxicity in HEK293 cells - 8 hour (AID 1224884). Note: nearly all actives have a fitted effect of over 35% in size. In short, it runs like this: (§3)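 Homogeneous no-lysis format: HEK293 cell suspension mixed with CellTox Green reagent, seeded, incubated 5 h at 37 C/5% CO2, then dosed by pintool with compound in DMSO.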
Assay [4] in a line: qHTS RealTime-Glo MT Cell Viability Assay in HepG2 cells - 16 hour (AID 1224885). Note: nearly all actives have a fitted effect of over 50% in size. A digest of the protocol: (§4)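 Cells + NanoLuc/prosubstrate dispensed (600 cells/well) → 5 h at 37 C/5% CO2 → compounds in DMSO transferred → 40 h incubation at 37 C, luminescence read at 0, 8, 16, 24, 32, 40 h.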
Assay [5] is described as follows: qHTS RealTime-Glo MT Cell Viability Assay in HEK293 cells - 24 hour (AID 1224886). Note: top concentration of the series differs between compounds; nearly all actives have a fitted effect of over 50% in size. A digest of the protocol: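 Tox21 10K qHTS, HEK293, 600 cells/well, RealTime-Glo reagent co-dispensed with cells; 5 h preincubation, compound by pintool, 37 C, luminescence at 0–40 h.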
A short description of assay [6]: qHTS RealTime-Glo MT Cell Viability Assay in HEK293 cells - 8 hour (AID 1224887). Note: top concentration of the series differs between compounds; nearly all actives have a fitted effect of over 50% in size. A digest of the protocol:
as §1

The nature of assay [7]: A CellTox Green Cytotoxicity Assay to monitor cytotoxicity in HEK293 cells - 16 hour (AID 1224888). Note: nearly all actives have a fitted effect of over 35% in size. In short, it runs like this:
as §3

The nature of assay [8]: qHTS RealTime-Glo MT Cell Viability Assay in HepG2 cells - 0 hour (AID 1224889). Note: nearly all actives have a fitted effect of over 50% in size. A digest of the protocol:
as §4

Assay [9] is described as follows: A CellTox Green Cytotoxicity Assay to monitor cytotoxicity in HepG2 cells - 8 hour (AID 1224890). Note: nearly all actives have a fitted effect of over 45% in size. A digest of the protocol: as §2
Assay [10] in a line: qHTS assay to identify small molecule antagonists of the estrogen receptor alpha (ER-alpha) signaling pathway using the BG1 cell line in the presence of 0.1 nM 17-beta-estradiol - cell viability counter screen (AID 1259241). Note: nearly all actives have a fitted effect of over 40% in size. In short, it runs like this:
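Live-cell protease activity (CellTiter-Fluor fluorescence, 30 min) was read in the same wells after VM7Luc4E2 cells had been exposed to compounds with 0.1 nM 17beta-estradiol for 22 hr at 37C.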

Assay [11] in a line: qHTS assay to identify small molecule antagonists of the androgen receptor (AR) signaling pathway using the MDA cell line in the presence of 0.5 nM R1881 - cell viability counter screen (AID 1259242). Note: nearly all actives have a fitted effect of over 45% in size. In short, it runs like this: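 Human breast carcinoma MDA-kb2 cells, cultured without CO2, receive compounds alongside 0.5 nM (final) R1881 agonist. After 16 hr at 37C, viability is taken as live-cell protease signal.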

Assay [12] concerns the target Androgen receptor (Homo sapiens) (UniProt P10275). Kind of assay: qHTS assay to identify small molecule antagonists of the androgen receptor (AR) signaling pathway using the MDA cell line in the presence of 0.5 nM R1881 (AID 1259243). Note: nearly all actives have a fitted effect of over 50% in size. In short, it runs like this:
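Cells: MDA-kb2 (MMTV-luc). Stimulus: 0.5 nM R1881. Time: 16 hr, 37C, no CO2. Detection: ONE-Glo luminescence after 30 min at RT.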

Assay [13] has as its target Estrogen receptor (Homo sapiens) (UniProt P03372). Kind of assay: qHTS assay to identify small molecule antagonists of the estrogen receptor alpha (ER-alpha) signaling pathway using the BG1 cell line in the presence of 0.1 nM 17-beta-estradiol (AID 1259244). Note: nearly all actives have a fitted effect of over 50% in size. A digest of the protocol:
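Seeding of stripped-serum-adapted VM7Luc4E2 cells, 24 h attachment, compound transfer, then 0.1 nM final 17beta-estradiol; after 22 h incubation, ONE-Glo reagent and luminescence reading.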

The nature of assay [14]: qHTS assay to identify small molecule HDAC inhibitors (AID 1259364).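 Note: wild-type HCT-116 cells with endogenous class I/II HDAC activity; top concentration of the series differs between compounds; nearly all actives have a fitted effect of over 45% in size.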 A digest of the protocol: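 After a 2 hr compound incubation (37C, 5% CO2), HCT-116 cells seeded at 1,500/well the day before received HDAC-Glo reagent; signal read as luminescence after 30 min at room temperature.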
A short description of assay [15]: qHTS assay to identify small molecule HDAC inhibitors - cell viability counter screen (AID 1259365). In short, it runs like this: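 HCT-116 (wild type), 1,500 cells/well, overnight 37C/5% CO2; compound in DMSO 2hr; CellTiter-Glo 30min RT; luminescence read.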
The nature of assay [16]: qHTS assay to identify small molecule agonists of the sonic hedgehog signaling (Shh) pathway - cell viability counter screen (AID 1259366). Note: nearly all actives have a fitted effect of over 50% in size. Note: potency is the fitted concentration of half-maximal effect. In short, it runs like this:
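CellTiter-Fluor fluorescence read-out, 1 hr at 37C, added after 23hr compound exposure. Cells: 3T3 Gli1-Luc, an NIH/3T3 clone with stably integrated Gli1-Luc reporter, plated 4hr before compound.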

Assay [17] is described as follows: qHTS assay to identify small molecule antagonists of the sonic hedgehog signaling (Shh) pathway - cell viability counter screen (AID 1259367). Note: nearly all actives have a fitted effect of over 55% in size. A digest of the protocol: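 Conditioned medium drove Shh signaling in 3T3 Gli1-Luc cells exposed to compounds at 37C and 5% CO2. Viability was determined from CellTiter-Fluor fluorescence, with reagent incubated 1 hr after 23 hr of treatment.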

Assay [18] in a line: A CellTox Green Cytotoxicity Assay to monitor cytotoxicity in HepG2 cells - 0 hour (AID 1224882). Note: nearly all actives have a fitted effect of over 35% in size. In short, it runs like this:
as §2

Assay [19] can be described thus: qHTS assay to identify small molecule phospholipidosis (PLD) inducers (AID 1259344; active = well fitted curve in the direction sought with a large enough effect; an effect the other way counts as inactive or inconclusive). In short, it runs like this:
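After 4 h attachment on collagen I, HepG2 cells were dosed with compound alongside LipidTOX Red, kept 24 h at 37 C, fixed, and imaged for lamellar phospholipid pits.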

Assay [20] in a line: A CellTox Green Cytotoxicity Assay to monitor cytotoxicity in HEK293 cells - 32 hour (AID 1224881). Note: nearly all actives have a fitted effect of over 40% in size. In short, it runs like this: as §3

Chain of Estrogen receptor (Homo sapiens) (P03372 whole entry, looked up): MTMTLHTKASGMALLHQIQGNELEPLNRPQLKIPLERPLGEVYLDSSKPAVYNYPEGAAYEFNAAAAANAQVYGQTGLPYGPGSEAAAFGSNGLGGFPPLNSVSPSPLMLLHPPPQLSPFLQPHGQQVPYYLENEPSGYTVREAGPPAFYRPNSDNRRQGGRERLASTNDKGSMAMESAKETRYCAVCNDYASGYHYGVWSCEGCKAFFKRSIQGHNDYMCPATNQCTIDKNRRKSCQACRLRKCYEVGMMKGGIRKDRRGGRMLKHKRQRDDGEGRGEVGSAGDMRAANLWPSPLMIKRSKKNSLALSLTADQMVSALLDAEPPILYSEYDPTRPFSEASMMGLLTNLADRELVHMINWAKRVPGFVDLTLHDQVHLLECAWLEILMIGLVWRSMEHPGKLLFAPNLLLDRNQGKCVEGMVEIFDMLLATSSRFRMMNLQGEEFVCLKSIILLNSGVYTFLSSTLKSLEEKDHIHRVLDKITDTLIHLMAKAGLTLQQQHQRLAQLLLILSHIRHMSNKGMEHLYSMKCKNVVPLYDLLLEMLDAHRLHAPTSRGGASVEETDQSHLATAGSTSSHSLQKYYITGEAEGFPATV
Chain of Androgen receptor (Homo sapiens) (P10275 whole entry, looked up): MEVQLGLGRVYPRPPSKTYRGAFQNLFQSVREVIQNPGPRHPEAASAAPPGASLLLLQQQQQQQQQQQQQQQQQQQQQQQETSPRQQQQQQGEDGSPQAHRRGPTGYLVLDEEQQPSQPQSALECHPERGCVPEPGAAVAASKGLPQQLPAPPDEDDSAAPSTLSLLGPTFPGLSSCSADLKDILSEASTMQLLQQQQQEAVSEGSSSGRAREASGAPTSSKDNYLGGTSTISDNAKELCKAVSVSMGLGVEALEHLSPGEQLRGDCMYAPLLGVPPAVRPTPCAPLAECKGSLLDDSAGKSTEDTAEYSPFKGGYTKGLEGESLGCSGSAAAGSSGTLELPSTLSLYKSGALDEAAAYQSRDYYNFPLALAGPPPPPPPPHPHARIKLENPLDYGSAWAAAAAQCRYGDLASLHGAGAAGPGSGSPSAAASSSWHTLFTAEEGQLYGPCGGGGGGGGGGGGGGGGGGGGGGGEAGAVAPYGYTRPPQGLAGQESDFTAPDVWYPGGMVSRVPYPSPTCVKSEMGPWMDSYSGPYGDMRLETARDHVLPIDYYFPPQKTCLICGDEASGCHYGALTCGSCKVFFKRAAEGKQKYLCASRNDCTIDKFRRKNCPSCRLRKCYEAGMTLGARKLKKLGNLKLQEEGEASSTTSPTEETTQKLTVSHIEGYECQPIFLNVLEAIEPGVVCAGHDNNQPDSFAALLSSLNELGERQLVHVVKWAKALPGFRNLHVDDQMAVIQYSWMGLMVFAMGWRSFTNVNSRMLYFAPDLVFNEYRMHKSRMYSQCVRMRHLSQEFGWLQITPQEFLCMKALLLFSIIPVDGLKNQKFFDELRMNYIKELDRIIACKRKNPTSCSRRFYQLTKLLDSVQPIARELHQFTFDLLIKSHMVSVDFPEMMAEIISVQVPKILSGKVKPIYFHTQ

As to `CCCCNc1ccccc1`, the compound was called inactive in [1], in [4], in assay [10], in assay [11], in assay [13] and in [15]. Also, in assay [17], the compound was classed as inactive. Besides, the Potency entry in assay [2], in assay [3], in assay [5], in assay [6], in [7] and in assay [8] was “inactive” in each case. Also, the Potency entry in assay [9], in assay [12], in assay [14] and in assay [16] was “inactive” in each case.

`CCN(CC)S(=O)(=O)c1ccc(C(=O)O)cc1`: the Potency entry in assay [18], in assay [2], in assay [8], in [9], in assay [19] and in assay [14] was “inactive” in each case. In addition, in assay [16], the Potency result is “inactive”. Besides, the call in [4], in assay [10], in assay [11], in assay [13], in assay [15] and in [17] was inactive.

With `CCCCCCCCCCCCI`, the compound was called inactive in [1], in [10], in assay [11] and in assay [17]. The Potency entry in [18], in assay [2], in [5], in assay [6], in assay [7] and in assay [8] was “inactive” in each case. The Potency entry in assay [9] and in [16] was “inactive” in each case.

Take `CC(C)c1cccc(O)c1`: the outcome in assay [1], in assay [4], in assay [10], in [11], in [13] and in assay [15] was inactive. The compound was called inactive in [17]. For the same compound, the Potency result in [18], in assay [3], in assay [5], in [6], in assay [7] and in assay [8] was “inactive” throughout. In addition, the Potency result in [9], in [14] and in [16] was “inactive” each time.

`Cn1cnc2c(=O)[nH]c(N)nc21`: the Potency result in assay [20], in assay [18], in [2], in assay [3], in [5] and in assay [6] was “inactive” in each case. In addition, the Potency result in assay [7], in assay [8], in assay [9] and in assay [14] was “inactive” throughout. Moreover, the compound was classed as inactive in assay [4], in assay [10], in assay [11] and in assay [17].

As to `CCCC(C)C(=O)O` (stereo not given), the result in assay [1], in assay [4], in assay [10], in assay [11], in [13] and in assay [15] was inactive. In addition, in assay [17], the compound was called inactive. In addition, the Potency result in assay [18], in assay [2], in assay [3], in assay [6], in assay [7] and in [8] was “inactive” throughout. Also, the Potency result in assay [9], in assay [14] and in assay [16] was “inactive” in each case.

Regarding `COC(=O)C1=C(C)NC(C)=C(C(=O)OCC(C)=O)C1c1ccccc1[N+](=O)[O-]` (stereo not given), the Potency entry in [20], in [18], in assay [2], in assay [3], in [5] and in assay [6] was “inactive” each time. In addition, the Potency result in [7], in [9], in [19] and in assay [14] was “inactive” throughout. Moreover, the outcome in [10], in assay [11], in [13] and in [15] was inactive. The Potency in [16] is 26.6 µM (active).

In the case of `CCCc1ccc(N)cc1`, the result in assay [1], in [4], in assay [10], in assay [11], in assay [13] and in assay [15] was inactive. Besides, in assay [17], the compound was called inactive. For the same compound, the Potency entry in assay [2], in [3], in assay [5], in assay [6], in assay [7] and in assay [8] was “inactive” each time. For the same compound, the Potency result in [9], in assay [14] and in assay [16] was “inactive” in each case.

In the case of `CC(C)=CCC/C(C)=C/C(=O)O`, the result in [1], in [4], in assay [10], in assay [11], in assay [13] and in [15] was inactive. The call in assay [17] was inactive. In addition, the Potency entry in assay [18], in assay [3], in assay [5], in assay [6], in assay [7] and in [8] was “inactive” throughout. Moreover, the Potency entry in [9], in assay [14] and in [16] was “inactive” in each case.

In the case of `O=S(=O)(c1cccc2cnccc12)N1CCCNCC1`, the call in assay [1], in assay [4], in [10], in [11], in assay [15] and in [17] was inactive. The Potency result in assay [18], in assay [3], in assay [5], in assay [6], in assay [7] and in [8] was “inactive” in each case. The Potency result in assay [9], in [19] and in [14] was “inactive” throughout.

These data come from PubChem BioAssay (Tox21).
